Screening data from PubChem BioAssay.
Cycloheximide cs = Cycloheximide Counterscreen for Small Molecule Inhibitors of Shiga Toxin; actives 12% (n = 300,000); cell reporter, cycloheximide protein synthesis inhibition counterscreen; AID 2314, 2010; max response, %; in the data active = max response mostly above about 13%, no sharp cut-off; inactive = mostly below about 14%; also: read at 38.3 µM for the half of the compounds with a filed dose
SARS PLpro yeast = qHTS of Yeast-based Assay for SARS-CoV PLP | S. cerevisiae expressing SARS-CoV PLpro, growth rescue | Potency, µM (doses to about 32.9 µM), actives largely listed as activators | actives 0.19% (n = 330,000) | AID 485353, 2010; also: nearly all actives have a fitted effect of over 55% in size
Pf growth 48h = Primary qHTS for delayed death inhibitors of the malarial parasite plastid, 48 hour incubation; Potency, µM (titrated, usually from 28.7 µM), most hits filed as inhibitors; P. falciparum luciferase growth in erythrocytes, 48 h; actives 5.9% (n = 310,000); active = well fitted inhibition curve with a large enough effect; inconclusive = small, poorly fitted or top-dose-only effect, or another doubt; inactive = no such curve, though single readings can be large or run the other way
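First compound was added to culture medium, then infected red cells at 0.1% parasitemia and 2% hematocrit (final). After incubation at 37 C under 5% CO2, luciferase detection reagent was dispensed and light output recorded.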
Pf growth 96h = Primary qHTS for delayed death inhibitors of the malarial parasite plastid, 96 hour incubation; P. falciparum luciferase reporter growth, 96 h; Potency, µM (top dose mostly 28.7 µM), most hits filed as inhibitors; actives 6.9% (n = 320,000); AID 504834, 2011; active = well fitted inhibition curve with a large enough effect; inconclusive = small, poorly fitted or top-dose-only effect, or another doubt; inactive = no such curve, though single readings can be large or run the other way
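Infected RBCs, 2% Hct / 0.05% parasitemia final; luciferase-reporter P. falciparum; cpd 96 h, 37 C, 5% CO2; luciferase detection reagent; luminescence.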
NS1 inh = qHTS Assay for Inhibitors of Influenza NS1 Protein Function. actives 0.4% (n = 270,000). Potency, µM (titrated, usually from 46.1 µM). AID 2326, 2010; also: actives are rising curves; nearly all actives have a fitted effect of over 50% in size
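Growth recovery, yeast-based: influenza A NS1 expressed in S. cerevisiae causes slow growth, and suppressors are detected by OD600. The parent strain without NS1 is used as positive control.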
Shiga inhibitor = A qHTS for Small Molecule Inhibitors of Shiga Toxin; Vero cells, Shiga toxin protein synthesis inhibition reporter; inhibition, % at 38.7 µM; actives 9.2% (n = 290,000); in the data active = inhibition mostly above about 28%, no sharp cut-off; inactive = mostly below about 43%
Each line names hits and unclear results; the compound was inactive in the other large screens. A selection: hits, their analogues and other compounds. The true share with any hit is near 21%. Unless noted, calls follow the shape of the full dose curve.

CN1CC(C(=O)Nc2ccc(F)c(Cl)c2)CC1=O (stereo unspecified)	none
NC(=O)c1ccc(NC(=O)CSc2nnc(-c3cccnc3)n2Cc2ccco2)cc1	none
O=C(CSc1ccc(-c2ccccn2)nn1)NCc1ccc(F)cc1	SARS PLpro yeast inconclusive, Pf growth 96h inconclusive (no result: NS1 inh)
Cc1ccc(-c2c[n+](Cc3ccc(Cl)cc3)c3n2CCC3)cc1	Pf growth 48h 0.928µM, Pf growth 96h 0.294µM
N#Cc1c(Nc2ccccc2)sc(C(=O)c2ccccc2)c1N	NS1 inh inconclusive
CCOC(=O)Nc1csnn1	none
CN(C)/C=C(\C#N)C(=O)Nc1ccccc1	Cycloheximide cs 31.7, Shiga inhibitor 57.1 (no result: NS1 inh)
Cn1c(=O)c2c(O)cc(=O)n(-c3ccccc3)c2n(C)c1=O	none
CCc1ccc(C(=O)NNC(=O)CCc2nc3ccccc3c(=O)[nH]2)cc1	none (no result: Cycloheximide cs, NS1 inh, Shiga inhibitor)
CCC(=O)NC1OC(CO)C(O)C(O)C1O (stereo unspecified)	none
CC(=O)CS(=O)(=O)c1ccc(Oc2ccc(S(=O)(=O)CC(C)=O)cc2)cc1	none
O=C(COc1ccc(S(=O)(=O)N2CCOCC2)cc1)NCc1ccccn1	none
CCOC(=O)C1(Cc2cccc(Cl)c2)CCCN(C(=O)c2cc(C)[nH]n2)C1 (stereo unspecified)	Pf growth 48h inconclusive
COc1ccc(CNC(=O)C(OC(=O)c2ccco2)c2ccc(F)cc2)cc1 (stereo unspecified)	none
O=C(Nc1cccc(Cl)c1)c1ccc2c(c1)SC1=NS(=O)(=O)CCN12	Pf growth 48h inconclusive, Pf growth 96h inconclusive
COc1ccc(CNC(=O)C2CSCCS2)cc1 (stereo unspecified)	Cycloheximide cs 24
COC(=O)c1ccc(OCCOc2ccc(C(=O)OC)cc2)cc1	none (no result: Pf growth 48h)
CSc1ccc(/C=C/C(=O)OCC(=O)NC2CC2)cc1	Pf growth 96h inconclusive (no result: Cycloheximide cs, NS1 inh, Shiga inhibitor)
CC(NCC(=O)Nc1cc(S(=O)(=O)N2CCOCC2)ccc1N1CCOCC1)c1ccco1 (stereo unspecified)	Pf growth 48h inconclusive, Pf growth 96h 5.86µM (no result: Cycloheximide cs, NS1 inh, Shiga inhibitor)
COc1ccc(C(=O)COC(=O)c2nc3nccc(C)n3n2)cc1F	none (no result: Cycloheximide cs, NS1 inh, Shiga inhibitor)
CC(=O)Nc1cccc(NC(=O)CSc2nn3c(=O)c(C)nnc3s2)c1	Pf growth 48h 9.3µM, Pf growth 96h 5.2µM
CCOC(=O)C(C)Sc1ncc(-c2ccc(Cl)cc2)cn1 (stereo unspecified)	Cycloheximide cs 13, Pf growth 96h inconclusive
COc1ccc(NC(=O)CNS(=O)(=O)c2cccs2)cc1	none
CC(=O)c1cc(F)ccc1OCC(=O)Nc1ccc2c(c1)OCO2	none (no result: Cycloheximide cs, Pf growth 48h, Pf growth 96h, NS1 inh, Shiga inhibitor)
O=C(CSc1nnc(-c2c[nH]c3ccccc23)o1)c1ccc(-c2ccccc2)cc1	SARS PLpro yeast inconclusive, NS1 inh inconclusive
Clc1ccc(CN2CCN(c3ncnc4scc(-c5cccs5)c34)CC2)cc1	SARS PLpro yeast inconclusive, Pf growth 96h 13.1µM (no result: Pf growth 48h)
COc1ccc(C(c2c(C)n(C)n(-c3ccccc3)c2=O)c2c(C)n(C)n(-c3ccccc3)c2=O)c(OC)c1OC	Pf growth 48h inconclusive, Pf growth 96h 10µM
Cc1ccc(-n2ncc3c(NNC(=O)c4ccco4)ncnc32)cc1C	Cycloheximide cs 25, Pf growth 48h inconclusive, Pf growth 96h inconclusive, Shiga inhibitor 56
Cc1cc(NC(=O)c2ccc3c(c2)OCO3)ccc1NC(=O)c1ccccc1	none
COc1ccc(NCC(=O)N/N=C/c2ccc3c(c2)OCCO3)cc1	Cycloheximide cs 22.1
O=C(Nc1cccc(NC(=O)c2ccc([N+](=O)[O-])o2)c1)c1ccco1	Pf growth 48h 9.3µM
COCCCNC(=S)Nc1cc2oc3ccccc3c2cc1OC	Cycloheximide cs 11, Pf growth 48h inconclusive, Pf growth 96h inconclusive
COc1nc(-c2cccc([N+](=O)[O-])c2)nc2ccccc12	none
COc1ccc(CNC(=O)C2CCCN(S(=O)(=O)c3ccc(F)cc3)C2)cc1 (stereo unspecified)	none
C1CC1Cc1noc(CN2CCN(C3C4CC5CC(C4)CC3C5)CC2)n1 (stereo unspecified)	Pf growth 96h 13.1µM
COc1ccc(NC(=O)c2cc3n(n2)C(C(F)(F)F)CC(c2ccc4c(c2)OCO4)N3)cc1OC (stereo unspecified)	Pf growth 96h 3.29µM
Cc1cccc(OCCCn2c(=O)sc3ccccc32)c1	Cycloheximide cs 44, Shiga inhibitor 60
O=C(CN1CCCCC1)N1CCc2ccccc21	none
